Experimental data from PubChem BioAssay (Tox21).
Results filed as inconclusive are left out. Where a call stands in place of a potency, no number is given. Values without a mark were called inactive. The source made the active and inactive calls. The call rests on the fitted dose curve; in most records, active means well fitted inhibition curve with a large enough effect in the signal ratio in the repeat runs (not every such curve was filed as active); inconclusive means weak or mixed curves, or effect the other way; inactive means no such curve, though single readings can be large or run the other way; the % refers to the signal ratio.

target: Peroxisome proliferator-activated receptor delta (Homo sapiens) (UniProt Q03181); assay: qHTS assay to identify small molecule antagonists of the peroxisome proliferator-activated receptor delta (PPARd) signaling pathway (AID 743215); conditions: HEK293H PPARd-UAS-bla, beta-lactamase FRET ratio, antagonist, 17 h; series mostly up to 62 µM;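 further: cells stimulated with agonist L165041 at 300 nM final during compound exposure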
Description: U.S. Tox21 Program National Center for Advancing Translational Sciences [NCATS] NIH Chemical Genomics Center [NCGC] U.S. Environmental Protection Agency [EPA] National Institutes of Environmental Health Sciences [NIEHS] National Toxicology Program [NTP] U.S. Food and Drug Administration [FDA] Tox21 Assay Overview: The peroxisome proliferator-activated receptors (PPARs) are lipid-activated transcription factors of the nuclear receptor superfamily with three distinct subtypes namely PPAR alpha, PPAR delta (PPARd) and PPAR gamma. All these subtypes heterodimerizes with Retinoid X receptor (RXR) and have different physiological functions. […] To identify the compounds that inhibit PPAR-delta signaling, GeneBLAzer PPAR delta UAS-bla HEK293H cell line (Invitrogen, Carlsbad, CA, USA) containing a beta-lactamase reporter gene under the control of an Upstream Activator Sequence (UAS) was used to screen the Tox21 compound library.
Tox21 Assay Protocol Summary: PPARd-bla cells were dispensed at 3000 cells/5uL/well in 1536-well black wall/clear bottom plates using a Multidrop Combi (Thermo Fisher Scientific, Waltham, MA) dispenser. After the assay plates were incubated at 37 C and 5% CO2 for 5 h, 23 nL of compounds dissolved in DMSO, positive controls or DMSO only was transferred to the assay plate by a Pintool station (Kalypsys, San Diego, CA), followed by addition of 1ul L165041 (300 nM, final concentration in the wells). The assay plates were incubated at 37 C for 17 h, and then 1 uL of LiveBLAzerTM B/G FRET substrate was added using a Bioraptr Flying Reagent Dispenser (FRD) workstation (Beckman Coulter, Indianapolis, IN, USA). The assay plates were incubated at room temperature for 2 h and fluorescence intensity was measured by an Envision plate reader (PerkinElmer, Shelton, CT).

Chain of Peroxisome proliferator-activated receptor delta (Homo sapiens) (Q03181 whole entry, looked up): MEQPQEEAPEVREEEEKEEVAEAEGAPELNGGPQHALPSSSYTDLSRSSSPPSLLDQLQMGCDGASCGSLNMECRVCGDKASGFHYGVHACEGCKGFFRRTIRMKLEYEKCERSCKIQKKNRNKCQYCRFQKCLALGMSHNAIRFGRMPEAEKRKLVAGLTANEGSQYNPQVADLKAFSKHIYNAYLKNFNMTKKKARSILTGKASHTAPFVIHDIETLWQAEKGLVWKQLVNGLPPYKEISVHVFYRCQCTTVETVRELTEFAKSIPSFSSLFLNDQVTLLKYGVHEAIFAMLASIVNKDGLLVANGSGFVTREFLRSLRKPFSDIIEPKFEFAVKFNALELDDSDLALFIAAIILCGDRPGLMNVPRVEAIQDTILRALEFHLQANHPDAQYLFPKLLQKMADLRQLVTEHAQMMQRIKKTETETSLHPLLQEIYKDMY

SMILES	Potency	ratio activity, negative = inhibition
O=C(Nc1ccccc1)Nc1ccccc1	inactive	
C[C@@H]1C[C@H]2[C@@H]3CCC4=CC(=O)C=C[C@]4(C)[C@@]3(F)[C@@H](O)C[C@]2(C)[C@H]1C(=O)CO	inactive	
C/C(=N/NC(=O)c1ccncc1)C(=O)O	inactive	
CC(C)=CC=O	inactive	
O=C(Nc1ccc([N+](=O)[O-])cc1)Nc1ccc([N+](=O)[O-])cc1	inactive	
CCCCCCCC/C=C\CCCCCCCC(=O)OC	inactive	
C=CCCCCCCCCCCCCCCCC		-0.434% [at 6.26 µM]
CCC(C)(C)C1CCC(O)CC1 (stereo not given)	inactive	
Cc1ccc(S)cc1	inactive	
OCC1CC=CCC1 (stereo not given)	inactive	
COCCOC(=O)C1=C(C)NC(C)=C(C(=O)OC/C=C/c2ccccc2)C1c1cccc([N+](=O)[O-])c1 (stereo not given)	inactive	
c1cnc2c(n1)CCCC2	inactive	
Cc1nc2ccccn2c(=O)c1CCN1CCC(C(=O)c2ccc(F)cc2)CC1	inactive	
COC(=O)[C@@H]1CC2=CC(=O)CC[C@]2(C)[C@@]23O[C@@H]2C[C@@]2(C)[C@@H](CC[C@@]24CCC(=O)O4)[C@H]13	inactive	
NCC1CCCC(CN)C1 (stereo not given)	inactive	
CC#N	inactive	
COc1ccc([C@@H]2Sc3ccccc3NC(=O)[C@@H]2O)cc1	inactive	
CC(=O)Oc1ccc2c(c1)CC[C@@H]1[C@@H]2CC[C@]2(C)[C@@H](O)CC[C@@H]12	inactive	
CC1CC(O)CC(C)(C)C1 (stereo not given)	inactive	
O=C(CCCN1CCC(O)(c2ccc(Br)cc2)CC1)c1ccc(F)cc1	inactive	

SMILES	Potency	ratio activity, negative = inhibition
CC1(C)C2=CCCC(C)(C)[C@]23CC[C@H]1C3	inactive	
CCCCOC(=O)CCS	inactive	
CCC(Cc1ccccc1)(C(=O)c1ccc(N2CCOCC2)cc1)N(C)C (stereo not given)	inactive	
CC1=C(C=O)C(C)(C)CCC1	inactive	
COCc1c(C(C)C)nc(C(C)C)c(/C=C/[C@@H](O)C[C@@H](O)CC(=O)O)c1-c1ccc(F)cc1	inactive	
NC(=O)N(O)[C@@H]1COc2cc(OCc3ccccc3)ccc21	inactive	
CC(CCc1ccc2c(c1)OCO2)NN (stereo not given)	inactive	
C=CC(C)(C)CC(=O)OC	inactive	
CC1=NN(c2ccc(C(=O)O)cc2)C(=O)C1	inactive	
CC(=O)OCC(=O)[C@@]12OC(C)(C)O[C@@H]1C[C@H]1[C@@H]3C[C@H](F)C4=CC(=O)C=C[C@]4(C)[C@@]3(F)[C@@H](O)C[C@@]12C	inactive	
CC(C)OCC1CO1 (stereo not given)	inactive	
Cc1ccc(/C=N/n2c(-c3ccccc3)csc2=S)cc1	inactive	
Nc1ccc(Cl)cc1[N+](=O)[O-]	inactive	
CCCCCC=CCC=CCCCCCCCC(=O)OCC	inactive	
O=C1OCCN1/N=C/c1ccc([N+](=O)[O-])o1	inactive	
CN(C(=O)C(Cl)Cl)c1ccc(OC(=O)c2ccco2)cc1	inactive	
CC(=O)Nc1ccccc1C	inactive	
O=C(OCCOCCO)c1ccccc1Nc1cccc(C(F)(F)F)c1	inactive	
CN1Cc2cc(C(=O)N3CCC(C4CCNCC4)CC3)ccc2N[C@@H](CC(=O)O)C1=O	inactive	
CCCCCCCCSCCO	inactive	
